High-throughput results (PubChem)
MPTP block: mitochondrial permeability transition pore inhibitors, primary screen, biochemical, isolated mouse mitochondria, absorbance; Ca2+ swelling absorbance, 30 min; actives 1.4% (n = 360,000); inhibition, % at 10 µM;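 active = inhibition of 50% or more, scaled per plate between neutral and stimulator controls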;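 note: 0% = DMSO wells given calcium and 100% = 1 mM EGTA wells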
DSG3 Ab inh: inhibitors of pemphigus antibody binding to DSG3, primary screen, biochemical, bead-based, flow cytometry, scFv-GFP. Desmoglein-3 (Homo sapiens), P32926. DSG3-coupled beads, scFv-anti-DSG3-GFP binding; active compounds read low. binding (percent of control), % at 10 µM. actives 0.48% (n = 310,000). AID 588358, 2011;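 active = binding more than 3 SD below its plate's average and above zero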;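 note: hits lower antibody fragment binding to DSG3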
rCAG RNA binder: binders of r(CAG) RNA repeats, primary screen, biochemical, fluorescence; r(CAG) RNA repeat, TO-PRO-1 dye displacement fluorescence; inhibition, % at 3 µM; actives 1.3% (n = 370,000);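 active = inhibition above the plate cutoff, the mean of all test compounds on that plate plus 3 SD, cut at about 35% in these data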;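 note: 0% = DMSO alone and 100% = 100 µM mitoxantrone as full dye displacement; higher means more dye released from RNA so lower well fluorescence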
ADAM17 inh: ADAM17 inhibitors, primary screen, biochemical, QFRET; inhibition, % at 6.95 µM; recombinant ADAM17, EDANS/DABCYL FRET peptide cleavage; Disintegrin and metalloproteinase domain-containing protein 17 (Homo sapiens), P78536; actives 0.83% (n = 370,000); AID 720648, 2013;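 active = inhibition above the mean of compounds lying between control limits plus 3 SD, set per campaign, cut at about 8.5% in these data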;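 note: 0% = DMSO-only wells as the low control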
Target sequence (P78536 215-824 limits assumed): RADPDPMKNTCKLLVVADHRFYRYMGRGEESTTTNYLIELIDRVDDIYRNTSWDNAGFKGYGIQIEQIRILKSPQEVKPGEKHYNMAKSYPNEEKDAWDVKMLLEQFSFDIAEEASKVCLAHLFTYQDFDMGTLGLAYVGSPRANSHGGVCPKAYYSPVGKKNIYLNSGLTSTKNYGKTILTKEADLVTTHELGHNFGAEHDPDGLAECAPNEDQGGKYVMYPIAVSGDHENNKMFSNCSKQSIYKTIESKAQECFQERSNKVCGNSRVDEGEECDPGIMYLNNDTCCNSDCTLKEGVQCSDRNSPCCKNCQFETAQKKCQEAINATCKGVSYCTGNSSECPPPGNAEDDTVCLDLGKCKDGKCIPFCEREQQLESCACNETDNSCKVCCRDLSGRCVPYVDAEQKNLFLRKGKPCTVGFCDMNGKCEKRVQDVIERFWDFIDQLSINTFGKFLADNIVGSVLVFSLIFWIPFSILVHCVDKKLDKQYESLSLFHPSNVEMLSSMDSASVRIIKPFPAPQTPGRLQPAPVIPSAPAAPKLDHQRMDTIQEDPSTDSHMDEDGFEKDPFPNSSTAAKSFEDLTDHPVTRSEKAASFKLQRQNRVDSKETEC
ADAM10 inh: human ADAM10 inhibitors, primary screen, biochemical, QFRET, HTS; actives 0.62% (n = 370,000); Disintegrin and metalloproteinase domain-containing protein 10 (Homo sapiens), O14672; inhibition, % at 7 µM; recombinant ADAM10, EDANS/DABCYL FRET peptide cleavage, 3 h; AID 720582, 2013;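 active = inhibition above a per-campaign cutoff equal to the mean of compounds falling between control-based bounds plus 3 SD, cut at about 20% in these data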;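 note: 0% = DMSO wells while the 100% control is not disclosed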
KLK7 zymogen act: proKLK7 zymogen activators, primary screen, biochemical, fluorescence intensity | Kallikrein-7 (Homo sapiens), P49862 | purified proKLK7, EDANS-DABCYL substrate fluorescence; 100% is mature enzyme control, 0% vehicle | activation, % at 7 µM | actives 0.9% (n = 370,000);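 active = activation above the mean of all tested compounds plus 3 SD, computed per campaign excluding outliers beyond control limits, cut at about 13% in these data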
rCAG binder conf: small molecules binding CAG repeat RNA – biochemical, fluorescence, confirmation; shares compounds with rCAG RNA binder; r(CAG) RNA repeat, TO-PRO-1 dye displacement fluorescence; inhibition, % at 3 µM; actives 70% (n = 4,300);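 active = inhibition above a per-plate cutoff, the mean inhibition of sample wells plus 3 SD, cut at about 35% in these data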;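 note: loss of TO-PRO-1 fluorescence as compound displaces dye from 1x1 AA loop RNA; 0% = DMSO only wells and 100% = 100 µM mitoxantrone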
dCAG dye counter: displacement of TO-PRO-1 from CAG DNA duplex, counter-screen for rCAG RNA repeat binder project, biochemical, fluorescence, TO-PRO-1 dye, d(CAG) DNA oligo. shares compounds with rCAG RNA binder. d(CAG) DNA oligo TO-PRO-1 dye displacement. actives 94% (n = 4,300). AID 652068, 2013. inhibition, % at 3 µM;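 active = inhibition above its plate's cutoff, the mean test-well inhibition plus 3 SD, cut at about 4.8% in these data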;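 note: 0% = DNA dye mix with DMSO and 100% = 100 µM mitoxantrone; hits displace the dye from DNA and so lower well fluorescence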
* = called active by the depositor; i = inactive; / = no result shown; ! = a repeat was not active. Compounds with a hit are over-represented: about 4.7% of the library has one in this group of screens.

SMILES | MPTP block | DSG3 Ab inh | rCAG RNA binder | ADAM17 inh | ADAM10 inh | KLK7 zymogen act | rCAG binder conf | dCAG dye counter
O=C(CN(Cc1ccccc1Cl)C(=O)c1csnn1)NC1CCCC1 | 0.0 | / | -4.9 | 0.0 | -4.5 | -0.6 | / | /
O=C(Cc1cc(=O)[nH][nH]1)N/N=C/c1ccccc1C(F)(F)F | / | / | 3.8 | 2.8 | 4.9 | 0.4 | / | /
Clc1ccc(-c2nc3ccc(Br)cn3c2Cc2ccsc2)cc1 | -0.9 | / | 42.8* | 3.1 | -3.9 | 0.3 | 26.3 | 7.8*
CCCCC(=O)N(C)c1c(CC)nc2c(OCCOc3ccccc3)cccn12 | -0.4 | / | -3.6 | -5.9 | -14.2 | -0.1 | / | /
Cc1cccc(NS(=O)(=O)c2nnc(NC(=O)c3ccc(Cl)cc3)s2)c1 | 0.7 | 96.3 | 36.6* | -0.1 | 1.7 | -0.8 | 34.1 | 11.9*
CC1(C(=O)NS(=O)(=O)c2ccccc2)CCN1C(=O)c1ccccc1CCc1ccccc1 (centres undefined) | 0.9 | / | 40.0* | -3.8 | -8.1 | 0.4 | 32.9 | 6.5*
COc1ccc(N2CCN(C(=O)CN3C(=O)NC4(CCCc5ccccc54)C3=O)CC2)cc1 (centres undefined) | -1.4 | 93.8 | -3.8 | -3.3 | -4.0 | 0.3 | / | /
FC(F)(F)c1ccccc1Cc1c(-c2ccc(Cl)cc2)nc2ccc(Cl)cn12 | 1.8 | / | 50.3* | -3.6 | -9.2 | 0.6 | 31.9 | 7.7*
COc1ccccc1/C=C1\SC(=S)N(CCC(=O)Nc2ccc(C(=O)O)c(O)c2)C1=O | 1.8 | 89.7 | 91.0* | 3.1 | 10.5 | -0.2 | 85.3* | 59.1*
CCOc1ccccc1OCCCC(=O)N1CCN(S(=O)(=O)c2ccccc2C#N)CC1 | 0.7 | 99.6 | 0.8 | -1.9 | -2.1 | 0.3 | / | /
COC(=O)c1sc2nc(-c3ccco3)ccc2c1N | 2.3 | 100.9 | 50.2* | -12.4 | -34.2 | -4.6 | 22.6 | 11.7*
Cc1ccc(NC(=O)c2cccc3ccccc23)cc1 | 0.2 | 99.6 | -3.0 | -2.6 | -4.2 | 0.6 | / | /
CCOC(=O)c1c(NS(C)(=O)=O)sc2c1CCC(C)C2 (centres undefined) | -0.6 | / | 48.0* | 0.7 | -9.0 | 0.5 | 18.3 | 8.0*
CCOc1ccc(-n2c(SCC(=O)Nc3ccc(S(=O)(=O)Nc4cc(C)nc(C)n4)cc3)nnc2-c2ccc(C)cc2)cc1 | / | / | 52.2* | 3.3 | 4.3 | 0.1 | 58.3* | 18.1*
CC(C)(C)c1ccc(C(=O)NC(CC(=O)O)c2ccc(OC3CCCC3)cc2)cc1 (centres undefined) | -0.3 | 91.7 | 39.4* | -4.4 | -9.2 | -0.4 | 42.8* | 8.0*
O=C(N/C=C\c1ccccc1)NCc1ccc(Cl)cc1Cl | 3.5 | / | 6.6 | 2.6 | 4.2 | -0.8 | / | /
Cc1ccc(-n2c(C)cc(C(=O)NS(=O)(=O)c3ccc(C)cc3)c2C)cc1 | 1.7 | 102.0 | 39.7* | -0.6 | -2.9 | 0.6 | 26.6 | 9.7*
O=C(Nc1cc(Cl)ccc1O)c1cc(-c2ccco2)on1 | 2.0 | 98.8 | 45.6* | -5.7 | -9.1 | 0.3 | 17.8 | 11.9*
Cc1ccc(NC(=O)Cc2c(C(=O)O)n(C)c3ccccc23)cc1F | -3.2 | / | 27.2 | -4.6 | -5.0 | -0.7 | / | /
COc1cc(-c2nc3n(n2)C(c2ccc(F)cc2)C2=C(CCCC2=O)N3)cc(OC)c1OC (centres undefined) | 1.3 | 98.6 | 1.6 | -6.3 | -24.6 | 1.9 | / | /
CCNC(=O)C1(C)CCN(C(=O)c2ccccc2F)C1 (centres undefined) | -1.0 | / | 0.4 | -4.2 | -11.3 | -0.4 | / | /
COc1ccc(-c2csc(/C(C#N)=C(\O)CSc3nccn3C)n2)cc1OC | 0.6 | 100.8 | 38.3* | 1.2 | 6.8 | 0.7 | 59.0* | 22.2*
O=[N+]([O-])c1ccccc1NC(=S)N/N=C/c1ccc(O)c(O)c1 | 5.5 | 96.3 | 36.7* | 3.3 | 14.2 | -1.3 | 43.3* | 22.7*
CC(=O)O[C@@H](C[C@@H](C)C1=C2C[C@H](O)C3[C@@]4(C)CCC(=O)C(C)(C)C4CC[C@]3(C)[C@@]2(C)CC1)[C@H]1OC1(C)C (some centres undefined) | -1.2 | 96.0 | 0.1 | -0.6 | -3.5 | -0.9 | / | /
CCOc1ccc(Br)cc1S(=O)(=O)Nc1cccnc1 | -3.0 | 100.2 | 0.5 | 1.7 | 6.0 | -0.2 | / | /
SMILES | MPTP block | DSG3 Ab inh | rCAG RNA binder | ADAM17 inh | ADAM10 inh | KLK7 zymogen act | rCAG binder conf | dCAG dye counter
COCCn1c(-c2ccc(OC)cc2)cnc1N | 0.4 | 95.3 | -0.2 | -6.9 | -15.5 | -1.0 | / | /
CCOc1ccc(S(=O)(=O)NCc2cccnc2)cc1NC(=O)c1ccccc1 | 0.1 | 97.7 | 2.2 | -1.0 | -6.3 | 0.0 | / | /
COc1ccc(CN(C)S(=O)(=O)c2nnc(NC(=O)c3cccc(F)c3)s2)cc1OC | 7.0 | 100.3 | 56.6* | -2.0 | -3.9 | 0.0 | 60.1* | 23.6*
COC(=O)[C@]12C[C@H](CC(=O)NCCC(C)C)C(=O)N(Cc3ccc(Cl)cc3Cl)C1=C[C@H](C(C)C)O[C@@H]2C1CC1 | / | / | 3.1 | -0.3 | 7.9 | -0.1 | / | /
C=Cc1c(C)c2cc3[nH]c(cc4nc(cc5nc(cc1[nH]2)C(C)=C5CCC(=O)O)C(CCC(=O)O)=C4C)c(C)c3C=C | -1.2 | 25.2*! | 90.3* | -2.8 | -20.6 | 1.2 | 87.1* | 57.1*
COc1ccc(OC)c(C2C(C(=O)c3cc4ccccc4o3)=C(O)C(=O)N2c2cc(C)on2)c1 (centres undefined) | 2.7 | 107.2 | 38.2* | 1.5 | -12.0 | 1.8 | 42.3* | 12.3*
COc1ccc(S(=O)(=O)Nc2c(C(=O)O)[nH]c3ccc(OC)cc23)c(OC)c1 | -0.3 | 92.6 | 36.5* | -7.1 | -9.5 | 0.2 | 23.7 | 10.4*
Cn1c(=O)c2[nH]c(SCC(=O)NCCc3ccc(F)cc3)nc2n(C)c1=O | / | / | 2.0 | -0.3 | -5.3 | 0.2 | / | /
COc1cccc(N=C2NC(=O)/C(=C/c3cc([N+](=O)[O-])ccc3O)S2)c1 | 0.1 | 92.3 | 12.4 | -0.2 | -0.1 | 0.1 | / | /
O=C(Cn1cc2c(n1)CCCCC2)NCc1ccccc1 | -0.6 | 110.8 | 40.5* | 1.0 | -11.4 | 0.1 | 6.0 | 1.5
COc1ccccc1N(C)S(=O)(=O)c1ccc(C(=O)N(C)Cc2cccc(OC)c2OC)cc1 | 2.5 | 93.5 | 0.1 | 2.9 | 0.4 | -0.1 | / | /
Nc1ncc(-c2ccccc2)n1CC1CCCO1 (centres undefined) | 2.1 | / | -1.7 | -1.6 | -4.1 | -0.1 | / | /
CCOC(=O)C1CSCCS(=O)(=O)N1Cc1ccc(C)cc1 (centres undefined) | / | / | 5.0 | 0.8 | 0.6 | 0.2 | / | /
CCOC(=O)C1=C(CS(=O)(=O)c2ccc(F)cc2)NC(=O)NC1c1ccc(O)c(O)c1 (centres undefined) | 0.8 | / | 0.7 | -0.3 | -2.8 | 0.4 | / | /
